# In the supplement of paper PMC12282887:
# ± gives the standard deviation of the averaged measurements.
# How the values were obtained:
# Experiment in all cases: promoter activity interaction Z-score (Lux/OD deviation from empty-vector control); higher = stronger promoter induction by the compound
# [1] = system: E. coli BW25113 ompFp lux reporter
# Outline: (§1)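 Wild-type E. coli BW25113 and three single-gene deletion strains, each carrying a low-copy luxCDABE promoter reporter, were grown at 37°C in 40 µl LB Lennox per well of a 384-well plate. Every compound was applied at four 1:2 dilutions in biological duplicates, and OD600 and luminescence were read every 30 min for 12 h. Integration covered 0–8 h for wild type and 1–9 h for deletion strains, and wells under 10% of the median growth value were removed. Scores are Z-transformed residuals of growth-normalised luminescence fitted against a control.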
# [2] = system: E. coli BW25113 robp lux reporter
# Outline: as §1
# [3] = system: E. coli BW25113 soxSp lux reporter
# Outline: as §1
# [4] = system: E. coli BW25113 tolCp lux reporter
# Outline: as §1
# [5] = 0.046 µg/ml, genetic background: wild type
# [6] = 0.046 µg/ml, genetic background: ΔmarA
# [7] = 0.046 µg/ml, genetic background: Δrob
# [8] = 0.046 µg/ml, genetic background: ΔsoxS
# [9] = 0.091 µg/ml, genetic background: wild type
# [10] = 0.091 µg/ml, genetic background: ΔmarA
# [11] = 0.091 µg/ml, genetic background: Δrob
# [12] = 0.091 µg/ml, genetic background: ΔsoxS
# [13] = 0.011 µg/ml, genetic background: wild type
# [14] = 0.011 µg/ml, genetic background: ΔmarA
# [15] = 0.011 µg/ml, genetic background: Δrob
# [16] = 0.011 µg/ml, genetic background: ΔsoxS
# [17] = 0.023 µg/ml, genetic background: wild type
# [18] = 0.023 µg/ml, genetic background: ΔmarA
# [19] = 0.023 µg/ml, genetic background: Δrob
# [20] = 0.023 µg/ml, genetic background: ΔsoxS
smiles,measurement,setting,value
C[C@@H]1O[C@@H]1P(=O)(O)O [Fosfomycin],promoter activity interaction Z-score,[1]; [5],-0.707 ± 0.057
same,promoter activity interaction Z-score,[1]; [6],0.0141 ± 0.47
same,promoter activity interaction Z-score,[1]; [7],0.161 ± 0.65
same,promoter activity interaction Z-score,[1]; [8],0.414 ± 0.21
same,promoter activity interaction Z-score,[1]; [9],3.07 ± 0.41
same,promoter activity interaction Z-score,[1]; [10],3.8 ± 2.2
same,promoter activity interaction Z-score,[1]; [11],2.55 ± 1.5
same,promoter activity interaction Z-score,[1]; [12],2.08 ± 5
same,promoter activity interaction Z-score,[2]; [13],0.505 ± 0.043
same,promoter activity interaction Z-score,[2]; [14],0.245 ± 0.25
same,promoter activity interaction Z-score,[2]; [15],0.133 ± 0.36
same,promoter activity interaction Z-score,[2]; [16],0.554 ± 0.71
same,promoter activity interaction Z-score,[2]; [17],0.0622 ± 0.91
same,promoter activity interaction Z-score,[2]; [18],0.483 ± 0.81
same,promoter activity interaction Z-score,[2]; [19],0.389 ± 0.11
same,promoter activity interaction Z-score,[2]; [20],1.15 ± 1.3
same,promoter activity interaction Z-score,[2]; [5],-0.338 ± 0.75
same,promoter activity interaction Z-score,[2]; [6],-0.357 ± 0.2
same,promoter activity interaction Z-score,[2]; [7],0.416 ± 0.18
same,promoter activity interaction Z-score,[2]; [8],1.3 ± 1
same,promoter activity interaction Z-score,[2]; [9],-0.301 ± 0.048
same,promoter activity interaction Z-score,[2]; [10],0.127 ± 0.3
same,promoter activity interaction Z-score,[2]; [11],-0.752 ± 0.35
same,promoter activity interaction Z-score,[2]; [12],-0.158 ± 0.9
same,promoter activity interaction Z-score,[3]; [13],0.228 ± 0.36
same,promoter activity interaction Z-score,[3]; [14],0.2 ± 0.11
same,promoter activity interaction Z-score,[3]; [15],-0.0473 ± 0.12
same,promoter activity interaction Z-score,[3]; [16],0.164 ± 0.072
same,promoter activity interaction Z-score,[3]; [17],-0.175 ± 0.12
same,promoter activity interaction Z-score,[3]; [18],0.188 ± 0.14
same,promoter activity interaction Z-score,[3]; [19],-0.154 ± 0.05
same,promoter activity interaction Z-score,[3]; [20],0.0176 ± 0.14
same,promoter activity interaction Z-score,[3]; [5],-0.307 ± 0.09
same,promoter activity interaction Z-score,[3]; [6],0.119 ± 0.16
same,promoter activity interaction Z-score,[3]; [7],0.0235 ± 0.023
same,promoter activity interaction Z-score,[3]; [8],0.138 ± 0.19
same,promoter activity interaction Z-score,[3]; [9],-0.0128 ± 0.14
same,promoter activity interaction Z-score,[3]; [10],0.0924 ± 0.018
same,promoter activity interaction Z-score,[3]; [11],-0.135 ± 0.043
same,promoter activity interaction Z-score,[3]; [12],0.657 ± 0.49
same,promoter activity interaction Z-score,[4]; [13],-0.233 ± 0.12
same,promoter activity interaction Z-score,[4]; [14],-0.202 ± 0.12
same,promoter activity interaction Z-score,[4]; [15],-0.412 ± 0.27
same,promoter activity interaction Z-score,[4]; [16],-0.149 ± 0.38
same,promoter activity interaction Z-score,[4]; [17],-0.358 ± 0.5
same,promoter activity interaction Z-score,[4]; [18],0.891 ± 0.16
same,promoter activity interaction Z-score,[4]; [19],-0.173 ± 0.68
same,promoter activity interaction Z-score,[4]; [20],0.35 ± 0.7
same,promoter activity interaction Z-score,[4]; [5],-1.79 ± 0.32
same,promoter activity interaction Z-score,[4]; [6],-0.292 ± 0.4
same,promoter activity interaction Z-score,[4]; [7],-0.445 ± 0.36
same,promoter activity interaction Z-score,[4]; [8],0.22 ± 0.3
same,promoter activity interaction Z-score,[4]; [9],-0.204 ± 0.16
same,promoter activity interaction Z-score,[4]; [10],-0.347 ± 0.15
same,promoter activity interaction Z-score,[4]; [11],-0.366 ± 0.71
same,promoter activity interaction Z-score,[4]; [12],-0.266 ± 0.13
